Laboratory results: paper PMC5540273 (PLoS ONE, 2017)

Test system: PAK2
Details: concentration: 1 μM, replicates: in singlicate; n = 1
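Further: KINOMEscan kinase panel screen.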

Row | SMILES | %Inh [%]
1 | Cc1cccc(-c2nc(-c3ccc(S(C)(=O)=O)cc3)sc2-c2ccncc2)c1 | 0
2 | Nc1nc(-c2ccc3c(N)n[nH]c3c2)cc(N2CCCC2)n1 [GSK2227430] | 12
3 | NCC(NC(=O)c1cc(-c2cn[nH]c2)c(-c2ccnc3[nH]ccc23)s1)c1ccccc1.O=C(O)C(F)(F)F.O=C(O)C(F)(F)F (stereo not shown) [GSK1325775] | 32
4 | Cc1c(Cn2c(C)nn3c(=O)cc(N4CCOC(C)C4)nc23)cccc1C(F)(F)F (stereo not shown) [GSK2344444] | 0
5 | O=C(Nc1cccc(-c2nn3ncccc3c2-c2ccnc(Nc3cccc(C(F)(F)F)c3)n2)c1)c1c(F)cccc1F [GSK299495] | 0
6 | N#Cc1c(N2CCOCC2)sc(-c2ccn[nH]2)c1-c1ccc(Cl)cc1 | 17
7 | CCc1nc(-c2cccc(C)c2)c(-c2ccnc(NCc3ccccc3)c2)s1 | 27
8 | Nc1nccc(-c2c(-c3ccc(F)cc3)ncn2C2CCN(CC(F)(F)F)CC2)n1 [SB-236560] | 0
9 | CC(=O)Nc1ccc(COc2ccc(Nc3ccnc4cc(-c5ccccn5)ccc34)cc2)cc1.Cl [GW440148] | 0
10 | O=C(NCCCN1CCOCC1)c1cccc(Nc2nccc(Nc3ccc(Oc4ccccc4)cc3)n2)c1 [GW663929] | 15
11 | COc1cc2c(cc1OCCN1CCN(C)CC1)ncc1c3ccc(C#N)cc3[nH]c21 | 39
12 | COc1ccc(Nc2ncc(C#N)c(Nc3ccccc3C(N)=O)n2)cc1N1CCN(C)CC1.Cl [GSK1558669] | 96.9
13 | Cn1ccc2ncnc(Oc3ccc(NC(=O)Nc4ccncc4)c(Cl)c3)c21 | 2
14 | COc1cc2c(cc1OC[C@@H](O)CO)ncc1c3ccc(C#N)cc3[nH]c21 | 0
15 | Cc1cn2c(=O)cc(N3CCOCC3)nc2n1Cc1cccc(Cl)c1Cl [GSK2334006] | 10
16 | Cn1cc(-c2ccc3c(c2)CCN3C(=O)Cc2ccccc2Cl)c2c(N)ncnc21 [GSK2608885] | 13
17 | NS(=O)(=O)c1cccc(-c2ccc3nccc(-c4cccc(S(N)(=O)=O)c4)c3c2)c1 [GW867253] | 53
18 | Cl.Oc1cccc(Nc2ccnc3cc(-c4ccncc4)ccc23)c1 [GW494601] | 0

Row | SMILES | %Inh [%]
19 | [2H]C([2H])(c1cccc(C(F)(F)F)c1C)n1ccn2c(=O)nc(N3CCOCC3)cc12 [GSK2336394] | 12
20 | Cl.Nc1ncnc2occ(-c3ccc(NC(=O)Nc4cc(C(F)(F)F)ccc4F)cc3)c12 [SB-707548] | 30
21 | O=C1NC(=O)C(N2CCc3ccccc32)=C1c1cccc(Cl)c1 [SB-408010] | 44
22 | C[C@@H](Oc1cc(-n2cnc3ccc(NC(=O)NC(C)(C)C)cc32)sc1C(N)=O)c1ccccc1Cl [GSK346294] | 14
23 | O=c1cc(N2CCOCC2)nc2n(Cc3cccc(Cl)c3Cl)c(C3CC3)nn12 [GSK2358994] | 0
24 | CSc1ccc(-c2cc3ncnc(SCC(=O)O)c3s2)cc1 | 0
25 | c1ccc(-c2n[nH]cc2-c2ccnc3ccccc23)nc1 [GW271431] | 20
26 | O=C(NCCNc1ccnc(Nc2ccc(F)cc2)n1)c1cc2ccccc2s1 [GSK1379874] | 0
27 | Fc1ccc(-c2ncn(CCCN3CCOCC3)c2-c2cccnc2)cc1 [SB-211743] | 23
28 | Cc1ccc(NC(=O)c2ccnc(N3CCN(C)CC3)c2)cc1-c1ccc(C(=O)NCC2CC2)cc1 [GW775604] | 37
29 | CN1c2ccc(CNc3ccc(F)cc3)cc2-c2c(cnn2C)S1(=O)=O | 14
30 | CNc1ncnc2[nH]ncc12 [SKF-18355] | 43
31 | COCCNC(=O)c1ccc(-c2cc(C(=O)NC3CC3)cc(F)c2C)cc1 [GW868318] | 49
32 | CCc1ccnc(/C=C/c2n[nH]c3cc(Sc4ccccc4C(=O)NC)ccc23)c1 | 0
33 | CC(C)Oc1ccc2c(-c3ccnc(Nc4ccc(N5CCN(C)CC5)cc4)n3)cnn2n1 [GW696155] | 53
34 | c1ccc(-c2cc(-c3c[nH]nc3-c3ccccn3)ccn2)cc1 [GW576604] | 13
35 | Fc1ccc(-c2ncn(CCCN3CCOCC3)c2-c2ccccn2)cc1 [SB-211742] | 0

Test system: PAK3
Details: concentration: 1 μM, replicates: in singlicate; n = 1

Row | SMILES | %Inh [%]
36 | Cc1cccc(-c2nc(-c3ccc(S(C)(=O)=O)cc3)sc2-c2ccncc2)c1 | 9
37 | Nc1nc(-c2ccc3c(N)n[nH]c3c2)cc(N2CCCC2)n1 [GSK2227430] | 0
38 | NCC(NC(=O)c1cc(-c2cn[nH]c2)c(-c2ccnc3[nH]ccc23)s1)c1ccccc1.O=C(O)C(F)(F)F.O=C(O)C(F)(F)F (stereo not shown) [GSK1325775] | 39
39 | Cc1c(Cn2c(C)nn3c(=O)cc(N4CCOC(C)C4)nc23)cccc1C(F)(F)F (stereo not shown) [GSK2344444] | 20
40 | O=C(Nc1cccc(-c2nn3ncccc3c2-c2ccnc(Nc3cccc(C(F)(F)F)c3)n2)c1)c1c(F)cccc1F [GSK299495] | 10
41 | N#Cc1c(N2CCOCC2)sc(-c2ccn[nH]2)c1-c1ccc(Cl)cc1 | 27
42 | CCc1nc(-c2cccc(C)c2)c(-c2ccnc(NCc3ccccc3)c2)s1 | 22
43 | Nc1nccc(-c2c(-c3ccc(F)cc3)ncn2C2CCN(CC(F)(F)F)CC2)n1 [SB-236560] | 100
44 | CC(=O)Nc1ccc(COc2ccc(Nc3ccnc4cc(-c5ccccn5)ccc34)cc2)cc1.Cl [GW440148] | 22
45 | O=C(NCCCN1CCOCC1)c1cccc(Nc2nccc(Nc3ccc(Oc4ccccc4)cc3)n2)c1 [GW663929] | 0
46 | COc1cc2c(cc1OCCN1CCN(C)CC1)ncc1c3ccc(C#N)cc3[nH]c21 | 0
47 | COc1ccc(Nc2ncc(C#N)c(Nc3ccccc3C(N)=O)n2)cc1N1CCN(C)CC1.Cl [GSK1558669] | 100
48 | Cn1ccc2ncnc(Oc3ccc(NC(=O)Nc4ccncc4)c(Cl)c3)c21 | 0
49 | COc1cc2c(cc1OC[C@@H](O)CO)ncc1c3ccc(C#N)cc3[nH]c21 | 0
50 | Cc1cn2c(=O)cc(N3CCOCC3)nc2n1Cc1cccc(Cl)c1Cl [GSK2334006] | 15
51 | Cn1cc(-c2ccc3c(c2)CCN3C(=O)Cc2ccccc2Cl)c2c(N)ncnc21 [GSK2608885] | 28
52 | NS(=O)(=O)c1cccc(-c2ccc3nccc(-c4cccc(S(N)(=O)=O)c4)c3c2)c1 [GW867253] | 0
53 | Cl.Oc1cccc(Nc2ccnc3cc(-c4ccncc4)ccc23)c1 [GW494601] | 33

Row | SMILES | %Inh [%]
54 | [2H]C([2H])(c1cccc(C(F)(F)F)c1C)n1ccn2c(=O)nc(N3CCOCC3)cc12 [GSK2336394] | 13
55 | Cl.Nc1ncnc2occ(-c3ccc(NC(=O)Nc4cc(C(F)(F)F)ccc4F)cc3)c12 [SB-707548] | 15
56 | O=C1NC(=O)C(N2CCc3ccccc32)=C1c1cccc(Cl)c1 [SB-408010] | 0
57 | C[C@@H](Oc1cc(-n2cnc3ccc(NC(=O)NC(C)(C)C)cc32)sc1C(N)=O)c1ccccc1Cl [GSK346294] | 15
58 | O=c1cc(N2CCOCC2)nc2n(Cc3cccc(Cl)c3Cl)c(C3CC3)nn12 [GSK2358994] | 0
59 | CSc1ccc(-c2cc3ncnc(SCC(=O)O)c3s2)cc1 | 0
60 | c1ccc(-c2n[nH]cc2-c2ccnc3ccccc23)nc1 [GW271431] | 6
61 | O=C(NCCNc1ccnc(Nc2ccc(F)cc2)n1)c1cc2ccccc2s1 [GSK1379874] | 0
62 | Fc1ccc(-c2ncn(CCCN3CCOCC3)c2-c2cccnc2)cc1 [SB-211743] | 0
63 | Cc1ccc(NC(=O)c2ccnc(N3CCN(C)CC3)c2)cc1-c1ccc(C(=O)NCC2CC2)cc1 [GW775604] | 0
64 | CN1c2ccc(CNc3ccc(F)cc3)cc2-c2c(cnn2C)S1(=O)=O | 0
65 | CNc1ncnc2[nH]ncc12 [SKF-18355] | 0
66 | COCCNC(=O)c1ccc(-c2cc(C(=O)NC3CC3)cc(F)c2C)cc1 [GW868318] | 27
67 | CCc1ccnc(/C=C/c2n[nH]c3cc(Sc4ccccc4C(=O)NC)ccc23)c1 | 0
68 | CC(C)Oc1ccc2c(-c3ccnc(Nc4ccc(N5CCN(C)CC5)cc4)n3)cnn2n1 [GW696155] | 28
69 | c1ccc(-c2cc(-c3c[nH]nc3-c3ccccn3)ccn2)cc1 [GW576604] | 16
70 | Fc1ccc(-c2ncn(CCCN3CCOCC3)c2-c2ccccn2)cc1 [SB-211742] | 0
